# Data from the supplement of paper PMC12494721.
# Where a name gives a salt, the structure may show the parent alone.
# Key:
# Conditions in all cases: 20 µM; incubation time: 27 h, anaerobic, 37 °C;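 for the amine columns active = adjusted P below 0.05 in both replicates with a change the same way and a mean fold change under 0.8 or over 1.25; inactive = the rest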
# [1] = system: Clostridium sporogenes DSM 1664; test: growth (OD595) fold change vs plate DMSO controls (fold change (ratio)); higher = more growth
# Outline: (§1)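 To obtain OD, 595 nm absorbance readings were blank-subtracted, corrected for compound background using 20 µM compound solutions in water, and multiplied by a calibration factor of 5. They came from 96-well mGAM cultures grown anaerobically for 27 h at 37 °C and shaken before reading. Growth is the fold change relative to the median of plate DMSO controls. Two biological replicates were averaged, and fold changes above 1.5 were set to NA.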
# Escherichia coli IAI1 [2] = test: as above
# Outline: as §1
# [3] = system: Klebsiella aerogenes DSM 30053; test: as above
# Outline: as §1
# [4] = system: Ruminococcus gnavus DSM 108212; test: as above
# Outline: as §1
# [5] = system: Klebsiella aerogenes DSM 30053; test: fold change of Histamine concentration vs plate DMSO controls (fold change (ratio)); higher = more amine produced, active = hit call of the paper (significant change in both replicates, either direction)
# Outline: (§2)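 Using LC–triple-quadrupole MS with dynamic MRM, amines were quantified against external calibration curves and corrected for drift within each batch. Samples were whole anaerobic mGAM cultures of four gut strains, grown 27 h at 37 °C from OD 0.1 before 1:1 dilution, extracted with cold acetonitrile/methanol containing 0.1% formic acid and centrifuged. Compounds were present at 20 µM final (sweeteners at 50 µM final). The numbers are fold changes versus plate DMSO controls, each the mean of 2 biological replicates.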
# [6] = system: Clostridium sporogenes DSM 1664; test: fold change of Tryptamine concentration vs plate DMSO controls (fold change (ratio)); higher = more amine produced, active = hit call of the paper (significant change in both replicates, either direction)
# Outline: as §2
# [7] = system: Ruminococcus gnavus DSM 108212; test: as above
# Outline: as §2
# Escherichia coli IAI1 [8] = test: fold change of Putrescine concentration vs plate DMSO controls (fold change (ratio)); higher = more amine produced, active = hit call of the paper (significant change in both replicates, either direction)
# Outline: as §2
# [9] = system: Klebsiella aerogenes DSM 30053; test: as above
# Outline: as §2
# Escherichia coli IAI1 [10] = test: fold change of Cadaverine concentration vs plate DMSO controls (fold change (ratio)); higher = more amine produced, active = hit call of the paper (significant change in both replicates, either direction)
# Outline: as §2
# [11] = system: Klebsiella aerogenes DSM 30053; test: as above
# Outline: as §2
# [12] = system: Ruminococcus gnavus DSM 108212; test: fold change of 2-Phenylethylamine concentration vs plate DMSO controls (fold change (ratio)); higher = more amine produced, active = hit call of the paper (significant change in both replicates, either direction)
# Outline: as §2
SMILES,growth [1],growth (Escherichia coli IAI1 [2]),growth [3],growth [4],fold change of Histamine concentration [5],fold change of Tryptamine concentration [6],fold change of Tryptamine concentration [7],fold change of Putrescine concentration (Escherichia coli IAI1 [8]),fold change of Putrescine concentration [9],fold change of Cadaverine concentration (Escherichia coli IAI1 [10]),fold change of Cadaverine concentration [11],fold change of 2-Phenylethylamine concentration [12]
CC[C@H]1CCC[C@H](O[C@H]2CC[C@H](N(C)C)[C@@H](C)O2)[C@@H](C)C(=O)C2=C[C@@H]3[C@@H](C=C(C)[C@@H]4C[C@@H](O[C@@H]5O[C@@H](C)[C@H](OC)[C@@H](OC)[C@H]5OC)C[C@@H]34)[C@@H]2CC(=O)O1.CC[C@H]1CCC[C@H](O[C@H]2CC[C@H](N(C)C)[C@@H](C)O2)[C@@H](C)C(=O)C2=C[C@H]3[C@@H]4C[C@H](O[C@@H]5O[C@@H](C)[C@H](OC)[C@@H](OC)[C@H]5OC)C[C@H]4C=C[C@H]3C2CC(=O)O1,1.03,0.983,1.01,0.919,0.93 (inactive),0.96 (inactive),0.984 (inactive),1.02 (inactive),0.991 (inactive),1.01 (inactive),0.992 (inactive),0.982 (inactive)
CC(=O)O[C@H]1C[C@H](O[C@H]2[C@@H](O)C[C@H](O[C@H]3[C@@H](O)C[C@H](O[C@H]4CC[C@@]5(C)[C@H](CC[C@@H]6[C@@H]5C[C@@H](O)[C@]5(C)[C@@H](C7=CC(=O)OC7)CC[C@]65O)C4)O[C@@H]3C)O[C@@H]2C)O[C@H](C)[C@H]1O[C@@H]1O[C@H](CO)[C@@H](O)[C@H](O)[C@H]1O [Lanatoside C],1.01,0.957,0.998,1.12,0.992 (inactive),0.962 (inactive),1.07 (inactive),1.09 (inactive),0.991 (inactive),1.02 (inactive),0.996 (inactive),1.1 (inactive)
COc1ccc2c(c1)[C@]13CCCC[C@@H]1[C@H](C2)N(C)CC3 [Dextromethorphan hydrobromide monohydrate],1.05,0.975,1.05,0.761,0.977 (inactive),0.991 (inactive),0.998 (inactive),0.962 (inactive),0.999 (inactive),1.01 (inactive),1.02 (inactive),1.04 (inactive)
O=C(NC(=O)c1c(F)cccc1F)Nc1ccc(Cl)cc1,1.04,0.979,1.02,0.975,1.01 (inactive),0.919 (inactive),0.999 (inactive),0.982 (inactive),1.05 (inactive),1.01 (inactive),1.03 (inactive),0.98 (inactive)
COC(=O)NC(=S)Nc1ccccc1NC(=S)NC(=O)OC,1.11,1.02,0.97,0.994,0.974 (inactive),1.02 (inactive),0.971 (inactive),0.954 (inactive),0.972 (inactive),0.974 (inactive),1.01 (inactive),0.936 (inactive)
COc1ccc(C(CN(C)C)C2(O)CCCCC2)cc1 (stereo not given) [Venlafaxine],0.902,0.974,0.983,1.1,1.04 (inactive),0.942 (inactive),1.01 (inactive),1.04 (inactive),1 (inactive),0.819 (inactive),0.974 (inactive),1.06 (inactive)
COC(=O)N(C(=O)N1CO[C@@]2(C(=O)OC)Cc3cc(Cl)ccc3C2=N1)c1ccc(OC(F)(F)F)cc1,1.15,0.998,0.992,0.903,0.975 (inactive),1.03 (inactive),1.03 (inactive),0.945 (inactive),0.915 (inactive),0.907 (inactive),1.03 (inactive),0.986 (inactive)
C[N+]1(C)CCOC(O)(c2ccc(-c3ccc(C4(O)C[N+](C)(C)CCO4)cc3)cc2)C1 (stereo not given) [Hemicholinium bromide],1.04,0.992,1.2,1.27,0.912 (inactive),1.18 (inactive),1.06 (inactive),1.01 (inactive),0.995 (inactive),0.928 (inactive),1.02 (inactive),1.07 (inactive)
O=c1[nH]c2ccccc2n1C1CCN(CCCC(c2ccc(F)cc2)c2ccc(F)cc2)CC1 [Pimozide],1.41,0.978,0.99,1.25,1.01 (inactive),0.938 (inactive),0.846 (inactive),0.979 (inactive),1.01 (inactive),0.964 (inactive),0.995 (inactive),0.898 (inactive)
CCOc1cc(Oc2ccc(C(F)(F)F)cc2Cl)ccc1[N+](=O)[O-],1.13,0.996,1,0.995,0.981 (inactive),1.06 (inactive),1.04 (inactive),0.953 (inactive),0.943 (inactive),0.933 (inactive),1.08 (inactive),1.05 (inactive)
CC(N)C(O)c1ccccc1 (stereo not given) [Phenylpropanolamine hydrochloride],0.914,1.04,0.98,1.21,1.1 (inactive),1.22 (inactive),1.07 (inactive),1.06 (inactive),1.03 (inactive),1.05 (inactive),0.982 (inactive),1.08 (inactive)
COc1ccc(OC)c(C(O)C(C)N)c1 (stereo not given) [Methoxamine hydrochloride],0.777,0.736,0.696,0.0622,1.06 (inactive),1.07 (inactive),0.161 (active),1.05 (inactive),1 (inactive),0.968 (inactive),0.988 (inactive),0.165 (active)
N#Cc1c[nH]cc1-c1cccc2c1OC(F)(F)O2,0.873,0.959,0.984,1.17,1.01 (inactive),1.03 (inactive),0.939 (inactive),0.993 (inactive),0.977 (inactive),1.08 (inactive),0.981 (inactive),0.972 (inactive)
C=C1C[C@@H]2[C@H](CC[C@]3(C)C(=O)CC[C@@H]23)[C@@]2(C)C=CC(=O)C=C12 [Exemestane],0.934,1,1.03,1.07,0.984 (inactive),1.07 (inactive),1.03 (inactive),1.05 (inactive),0.981 (inactive),0.996 (inactive),1 (inactive),1.02 (inactive)
CCc1cc(C)cc(CC)c1-c1c(OC(=O)C(C)(C)C)n2n(c1=O)CCOCC2,0.933,1.05,0.985,0.919,0.979 (inactive),1.11 (inactive),0.99 (inactive),1.02 (inactive),1.01 (inactive),1.05 (inactive),0.994 (inactive),0.985 (inactive)
CCN(C)C(=O)Oc1cccc([C@H](C)N(C)C)c1 [Rivastigmine],0.985,1.03,1.02,1.05,0.987 (inactive),1.18 (inactive),1.13 (inactive),0.958 (inactive),0.993 (inactive),0.937 (inactive),1.03 (inactive),1.18 (inactive)
OC(c1ccccc1)(c1ccccc1)C1CCNCC1 [Azacyclonol],1.09,1.01,1.01,1.1,1.06 (inactive),1.02 (inactive),1.07 (inactive),1.02 (inactive),1.01 (inactive),0.849 (inactive),1 (inactive),1.06 (inactive)
C[N+]1(C)CCCC(OC(=O)C(O)(c2ccccc2)c2ccccc2)C1 (stereo not given) [Mepenzolate bromide],0.917,0.957,1.02,0.882,0.962 (inactive),1 (inactive),1.03 (inactive),0.871 (inactive),1.02 (inactive),1.03 (inactive),1.01 (inactive),1.02 (inactive)
COC(=O)Nc1nc2ccccc2[nH]1,0.898,0.977,0.989,0.903,1.01 (inactive),0.968 (inactive),0.959 (inactive),0.997 (inactive),1 (inactive),1 (inactive),0.989 (inactive),0.951 (inactive)
CO/C=C(/C(=O)OC)c1ccccc1COc1cccc(C(F)(F)F)n1,1.04,1.03,1.05,0.952,0.977 (inactive),1.02 (inactive),0.996 (inactive),1.06 (inactive),1 (inactive),1 (inactive),1 (inactive),0.98 (inactive)
CN(C)C(=O)Oc1ccc[n+](C)c1 [Pyridostigmine iodide],1.02,0.975,1,0.901,1.05 (inactive),0.975 (inactive),1.01 (inactive),0.993 (inactive),0.98 (inactive),1.01 (inactive),1.03 (inactive),1.02 (inactive)
Cc1cc(C(C#N)c2ccc(Cl)cc2)c(Cl)cc1NC(=O)c1cc(I)cc(I)c1O (stereo not given),0,0.947,1,0.156,1.07 (inactive),0.0183 (active),0.104 (active),1.07 (inactive),1.03 (inactive),1.29 (active),1.01 (inactive),0.11 (active)
NCC(CC(=O)O)c1ccc(Cl)cc1 (stereo not given) [Baclofen],1.11,1.17,1,1.33,1.04 (inactive),1.06 (inactive),1.1 (inactive),1.09 (inactive),0.988 (inactive),1 (inactive),1.03 (inactive),1.11 (inactive)
CCCN(CCC)C(=O)SCc1ccccc1,1.02,1,1.03,0.973,1.04 (inactive),1.02 (inactive),0.923 (inactive),1.02 (inactive),1.01 (inactive),0.995 (inactive),0.993 (inactive),0.897 (inactive)
CCCCC(C#N)(Cn1cncn1)c1ccc(Cl)cc1 (stereo not given),1.07,1.07,1.01,1.14,0.939 (inactive),1.2 (inactive),1.07 (inactive),0.908 (inactive),0.815 (inactive),0.907 (inactive),1.16 (inactive),1.14 (inactive)
